Screening results from PubChem BioAssay.
Only some compounds are listed: those with a hit (about 7.2% of all), similar ones and a draw of the others.
MARV entry inh: qHTS for inhibitors of binding or entry into cells for Marburg Virus. Potency, µM (titrated, usually from 37.8 µM), for inactives: top-dose activity change, negative = inhibition, most hits filed as inhibitors. Marburg virus pseudotyped entry inhibition, cell reporter. AID 540276, 2011. 1.8% of 300,000 active; calls by dose curve; tested in HEK293 cells
RE007 growth inh: qHTS Assay for Inhibitors of the HIV-1 protein Vpr; Potency, µM (series often up to 92.2 µM), for inactives: top-dose activity change, negative = less growth, usual class: inhibitors; S. pombe RE007 Vpr strain, BacTiter-Glo ATP luminescence, 24 h; AID 651644, 2012; 0.21% of 360,000 active; active = well fitted falling curve with a large enough effect; inconclusive = small, poorly fitted or top-dose-only effect; inactive = no such curve, though single readings can be large or run the other way; also: nearly all actives have a fitted effect of over 50% in size
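Fission yeast RE007 carrying one integrated HIV-1 vpr copy, seeded at OD 0.01 in PMG+AL medium with 23 nL pinned compound. Grown 24 h at 30 degrees; viability read by BacTiter-Glo luminescence after 5 min.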
Sm TGR inh: qHTS Assay for the Inhibitors of Schistosoma Mansoni Peroxiredoxins. 3% of 360,000 active. Schistosoma mansoni thioredoxin glutathione reductase (TGR), Q962Y6. purified TGR, DTNB reduction, TNB absorbance 405 nm. Potency, µM (doses to about 114 µM), for inactives: top-dose activity change, negative = inhibition, usual class: inhibitors; also: nearly all actives have a fitted effect of over 60% in size
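Kinetic colorimetric format: TGR-catalysed, NADPH-driven DTNB reduction monitored via TNB absorbance. Enzyme dispensed at 20 nM; compound exposure 15 min at room temperature before reaction start.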
HCV inhibitor: qHTS Assay for Inhibitors of Hepatitis C Virus (HCV) | AID 651820, 2012 | Huh7.5.1 HCVcc-Cre infection, luciferase reporter, 44 h | 3.4% of 340,000 active | Potency, µM (titrated, usually from 41.8 µM), for inactives: at the top dose activity change, negative = inhibition, most hits filed as inhibitors
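Luciferase read-out (15 sec integration) after a 15 min room-temperature substrate step quantifies HCVcc-Cre infection. Cells, 1,000 per well, had compound added 4 h post-plating, then virus at ~0.5 moi, and were cultured 44 h.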
FMDV inh: High Throughput Screening for Foot and Mouth Disease Virus Antivirals. AID 1159524, 2015. FMDV antiviral cell-based qHTS. 1.2% of 410,000 active. Potency, µM (doses to about 57.9 µM), without a hit: at the highest dose activity change, negative = inhibition, most hits filed as inhibitors; calls by dose curve; tested in HEK293T cells; also: read-out not given here; nearly all actives have a fitted effect of over 45% in size
Lassa entry inh: qHTS for Inhibitors of binding or entry into cells for Lassa Virus; Potency, µM (highest dose often 37.9 µM), for the others: at the top dose activity change, negative = inhibition, most hits filed as inhibitors; Lassa virus pseudotype entry inhibition, cell reporter; 1.2% of 300,000 active; calls by dose curve; tested in HEK293 cells; also: nearly all actives have a fitted effect of over 50% in size
Numbers without * were called inactive; ? = inconclusive; . = no result given; [ ] = another dose, or the depositor's remark. Unless noted, calls follow the shape of the dose curve; as a rule, active = well fitted curve in the direction sought with a large enough effect; inconclusive = small, poorly fitted or top-dose-only effect, or another doubt; inactive = no such curve, though single readings can be large; an effect the other way counts as inactive or inconclusive. % is scaled to controls: 0 for no effect and ±100 for the full control effect; potency is read from the fitted curve at half-maximal effect.

SMILES	MARV entry inh	RE007 growth inh	Sm TGR inh	HCV inhibitor	FMDV inh	Lassa entry inh
CCC(CC)C(=O)Nc1cccc(-c2nc3cccnc3s2)c1C	.	.	-3.4%	.	?	6.7%[46.1 µM]
Cc1[nH][nH]c(=O)c1C(c1ccc(-c2ccc(F)cc2)o1)c1c(C)[nH][nH]c1=O	17.2%[46.1 µM]	-12.3%	31.6µM*	3.9%	-27.9%	-5.9%[46.1 µM]
CN(C)C(CNC(=O)c1ccc(-c2ccccc2)cc1)c1ccccc1 (stereo unspecified)	11.2µM*	-5.4%	-3.2%	?	-6.5%	-21.8%
CC1OC(OC2C(O)CC(OC3C(O)CC(OC4CCC5(C)C(CCC6C5CCC5(C)C(C7=CC(=O)OC7)C(O)CC65O)C4)OC3C)OC2C)CC(O)C1O (stereo unspecified)	?	-14.5%	.	?	?	0.316µM*
CCC(=O)N(CCCN(C)C)c1nc(-c2cc(OC)ccc2OC)cs1	?	0.0%	4.9%	5.62µM*	-2.7%	8.6%
Cn1nccc1C(=O)NCC1CCC2(CCN(Cc3cccc4ncccc34)CC2)O1 (stereo unspecified)	.	.	.	.	-5.5%	.
Cn1c(NCC2CCCCC2)nc2cc(-c3ccsc3)sc2c1=O	.	-8.2%	.	.	-4.5%	.
COC(=O)N[C@@H](/C=C/c1ccccc1)/C(C(=O)OC)=C(\C)NCc1ccccc1	-22.2%[14.2 µM]	.	.	.	.	.
O=C1NC(=O)N(c2ccccc2)C(=O)/C1=C\c1ccc([N+](=O)[O-])o1	.	.	8.91µM*	.	.	.
COc1cc(NC(=O)C2CCN(c3nc4ccccc4nc3C(F)(F)F)CC2)cc(OC)c1	.	.	8.0%	.	0.0%	-22.7%[46.1 µM]
COc1cccc(Oc2cn[nH]c2-c2ccc(O)cc2O)c1	?	8.8%	1.2%	?	.	7.1%
O=C(Nc1ccc2c(c1)OCCO2)c1cc2sccc2n1Cc1ccccc1	?	17.4%	2.3%	11.2µM*	?	?
CN1C(=O)N(CC(=O)N2CCN(S(=O)(=O)c3ccc4c(c3)CCC4)CC2)C(=O)C12CCCCC2	-4.0%	-11.7%	3.8%	23.8%	-8.2%	10.3%
COc1cc2c(cc1OC)C(COc1ccc3c(C)cc(=O)oc3c1)N(C(=O)c1cccc(OC)c1OC)CC2 (stereo unspecified)	-5.4%[46.1 µM]	.	6.9%	.	-30.0%	2.82µM*
COC(=O)c1c(C)oc(C)c1S(=O)(=O)NC(C)(C)C	-6.0%[46.1 µM]	4.1%	25.1µM*	10.5%	-1.1%	7.2%
O=C(OCc1nnc(-c2ccccc2Br)o1)c1ccco1	.	2.4%	.	-5.7%	13.6%	.
O=C(CSc1nnnn1C1CC1)N1CCN(c2cccc(Cl)c2)CC1	.	-0.4%	.	12.6µM*	-59.9%	.
Cc1noc(C)c1C(=O)N1CCC2(CCCN(c3ccccn3)C2)CC1	.	.	.	.	-2.3%	.
O=C(c1ccccc1)C(CCc1ccccn1)CCc1ccccn1	?	-11.5%	.	-20.3%	40.2%	16.7%
CC(=O)c1ccc(NC(=S)N2C(C)CCCC2C)cc1 (stereo unspecified)	0.9%	.	35.5µM*	.	.	.
COC(=O)C1=C(C)N(CCc2ccccc2)C(=O)/C1=C\c1ccco1	-23.4%	-14.0%	44.7µM*	-15.8%	-16.1%	?
O=C(C(Cc1ccccc1)N1C(=O)C2C3C=CC(C3)C2C1=O)N1CCCCCC1 (stereo unspecified)	-1.3%	2.1%	79.4µM*	9.8%	-6.5%	4.2%
CCc1ccc(NC(=O)c2sc(-n3nc(C)c(CCC(C)C)c3C)nc2C)cc1	-5.5%[46.1 µM]	.	5.5%	.	-22.1%	13.2%[46.1 µM]
CC1CCCN(S(=O)(=O)c2cc(C(=O)NCCc3ccc(S(N)(=O)=O)cc3)ccc2Cl)C1 (stereo unspecified)	.	8.1%	.	7.94µM*	17.8µM*	.
Cc1nn(-c2ccccc2)c(C)c1/C=N/NC(=O)CSc1nnc(SCc2ccccc2Cl)s1	?	9.8%	-0.2%	?	5.7%	2.06µM*
SMILES	MARV entry inh	RE007 growth inh	Sm TGR inh	HCV inhibitor	FMDV inh	Lassa entry inh
CCOC(=O)c1cn[nH]c1NC(=S)Nc1ccc(OC)cc1	?	19.3%	?	?	?	?
O=[N+]([O-])c1ccc(NCc2ccc(Cl)cc2)c2ccncc12	?	-6.1%	-29.8%	6.31µM*	?	-5.1%[46.1 µM]
COc1ccc2ccccc2c1C(=O)/C=C\c1ccoc1	1.4%	-19.6%	22.4µM*	-4.3%	0.0%	4.4%
NS(=O)(=O)c1ccc(N=Nc2ccc(=O)[nH]c2O)cc1	3.9%	10.0%	22.4µM*	13.3%	3.9%	11.1%
Cc1cc(C(=O)CN2C(=O)C3CC=CCC3C2=O)c(C)n1-c1ccccc1 (stereo unspecified)	?	-3.5%	-10.5%	-21.2%	0.0%	?
NS(=O)(=O)c1ccc(CCNC(=O)c2cc(-c3cccs3)nc3ccccc23)cc1	7.94µM*	-10.9%	-11.9%	?	0.5%	?
Cn1c(-c2ccc(C#N)cc2)c(C#Cc2ccccc2)c2ccccc21	.	-5.0%	.	22.4µM*	24.2%	.
CCSc1nc2c(c(=O)[nH]c(=O)n2C)n1Cc1ccc(Cl)cc1	?	-10.8%	-3.9%	-9.0%	?	3.3%
COc1ccc(-c2cc3nc(C)c(CCC(=O)Nc4ccccc4C(C)=O)c(C)n3n2)c(OC)c1	-10.1%[46.1 µM]	.	11.3%	.	-24.4%	-20.9%[46.1 µM]
COc1ccc(C)cc1NC(=O)COC(=O)c1ccc([N+](=O)[O-])o1	20.1%[46.1 µM]	8.0%	0.0%	5.6%	-10.4%	-15.4%
Cc1cccc(CNc2ncnc3[nH]ncc23)c1	-0.5%	14.9%	.	-24.1%	?	1.4%
CC1(C)CC(=O)C2=C(C1)N1C(=C(C#N)C2c2ccccc2Cl)N=C(N)c2ccccc21 (stereo unspecified)	?	6.8%	-1.6%	?	?	-25.3%
Cc1ccc(/C=C/c2ccc(N(C)C)cc2)[n+](C)c1	.	.	-22.4%	3.16µM*	-17.4%	.
CC(C)c1ccc2oc(-c3ccc(N)cc3)nc2c1	?	39.8µM*	-9.5%	-28.9%	-51.1%	?
Cc1nn(Cc2ccccc2)c(Cl)c1C(=O)OC(C)C(=O)Nc1ccc(F)cc1Cl (stereo unspecified)	12.6µM*	-10.7%	15.2%	?	0.0%	3.16µM*
COc1ccc(-c2cn3nc(N4CCCC(C(=O)Nc5ccccc5F)C4)sc3n2)cc1 (stereo unspecified)	.	.	-0.4%	.	-26.6%	?
CCN(CC)S(=O)(=O)c1cc(C(=O)Nc2cc(C)on2)ccc1Cl	-27.5%[46.1 µM]	-3.0%	-10.1%	?	-16.9%	12.1%[46.1 µM]
